In PubChem BioAssay (EPA / NIEHS):
Several values for one entry are separate records, joined by “and”; a condition that tells them apart may be missing. Equal values may be shown once. A structure can be active in one record and inactive in another. Activity calls are given as the source filed them. Rule for the calls: active = hit-call score of the fitted dose curve at least 0.9, where 1 is the maximum; inactive = score below 0.9.

Tests used:
[1] = CEETOX_H295R_OHPROG: CeeTox H295R High-throughput Steroidogenesis Assay for OH-Progesterone (OHPROG) (AID 2283435); details: actives raise or lower the signal
In short: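 Medium steroid levels read by LC-MS/MS after 48 h chemical treatment (0.1% DMSO) of human adrenal H295R cells that had been forskolin-primed (10 uM, 48 h). Gain or loss fitted against DMSO; MTT cytotoxicity checked per well.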

[2] = CEETOX_H295R_ANDR: CeeTox H295R High-throughput Steroidogenesis Assay for Androstenedione (ANDR) (AID 2283436); details: actives raise or lower the signal
In short: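 Medium from 48 h chemical-treated H295R adrenal cells was extracted with MTBE and androstenedione measured by LC-MS/MS. Activity was fit in both directions relative to DMSO. Cytotoxic concentrations were re-tested after dilution until MTT viability reached ≥70%.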

[3] = CEETOX_H295R_CORTIC: CeeTox H295R High-throughput Steroidogenesis Assay for Corticosterone (CORTIC) (AID 2283437); details: actives raise or lower the signal
In short: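 Medium corticosterone was quantified by tandem mass spectrometry following 48 hours of chemical exposure (0.1% DMSO) in human H295R cells previously stimulated 48 hours with 10 uM forskolin. Viability checked by MTT; chemicals diluted and retested when viability fell below 70%.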

[4] = CEETOX_H295R_CORTISOL: CeeTox H295R High-throughput Steroidogenesis Assay for Cortisol (AID 2283438); details: actives raise or lower the signal
In short: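 Cortisol measured by HPLC-MS/MS after MTBE extraction of medium from H295R cells exposed 48 h to chemical (0.1% DMSO), following 48 h prestimulation with 10 uM forskolin. Viability assessed by MTT in the same wells.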

[5] = CEETOX_H295R_DOC: CeeTox H295R High-throughput Steroidogenesis Assay for DOC (AID 2283439); details: actives raise or lower the signal
In short: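 11-Deoxycorticosterone quantified in medium by MTBE extraction and HPLC-MS/MS after 48 h chemical exposure (0.1% DMSO) of forskolin-primed (10 uM, 48 h) H295R cells. Same-well MTT viability; data fitted bidirectionally against DMSO.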

[6] = CEETOX_H295R_ESTRADIOL: CeeTox H295R High-throughput Steroidogenesis Assay for Estradiol (AID 2283440); details: actives raise or lower the signal;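 note: estradiol secreted into medium quantified by LC-MS/MS after dansyl derivatisation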
In short: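 Following OECD 456 with minor changes, H295R cells received 10 uM forskolin for 48 h and then test chemical for 48 h. Hormone output was read by HPLC-MS/MS, with cytotoxic concentrations diluted until MTT viability reached ≥70%.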

[7] = CEETOX_H295R_ESTRONE: CeeTox H295R High-throughput Steroidogenesis Assay for Estrone (AID 2283441); details: actives raise or lower the signal
In short: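 Estrone secreted into medium quantified by LC-MS/MS after dansyl chloride derivatization, following 48 h chemical exposure (0.1% DMSO final) of forskolin-prestimulated (10 uM, 48 h) H295R cells; gain or loss fitted against DMSO; MTT viability in same wells.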

[8] = CEETOX_H295R_PROG: CeeTox H295R High-throughput Steroidogenesis Assay for Progesterone (PROG) (AID 2283442); details: actives raise or lower the signal
In short: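 Adrenal H295R line, forskolin-stimulated (10 uM, 48 h) before dosing. 48 h exposure, 0.1% DMSO vehicle. Secreted progesterone by reverse-phase HPLC with ESI+ MS/MS quantification; DMSO-normalised bidirectional curve fit.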

[9] = read-out: Tumor necrosis factor receptor superfamily member 6 (Homo sapiens) (UniProt P25445); assay: LTEA_HepaRG_FAS: Life Technologies and Expression Analysis (LTEA) Assay for Fas cell surface death receptor (FAS) using HepaRG (AID 2283447); details: mRNA level, 48 h; actives raise or lower the signal
In short: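 FAS transcript level was measured by TaqMan qRT-PCR against three housekeeping genes after 48 h chemical exposure. Cells were HepaRG, 0.5% DMSO vehicle, with a top concentration of 100 uM and half-log dilutions over eight points, in duplicate.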

[10] = read-out: Fatty acid synthase (Homo sapiens) (UniProt P49327); assay: LTEA_HepaRG_FASN: Life Technologies and Expression Analysis (LTEA) Assay for Fatty Acid Synthase (FASN) using HepaRG (AID 2283448); details: mRNA level, 48 h; actives raise or lower the signal;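 for AC50: differentiated human HepaRG liver cells in serum-free induction medium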
In short: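 FASN transcript measured by TaqMan qRT-PCR, normalised to three housekeeping genes, after 48 h chemical exposure of HepaRG cells. Eight-point half-log series from 100 uM in 0.5% DMSO, duplicates; gain or loss fitted against vehicle.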

Sequence of Fatty acid synthase (Homo sapiens) (P49327 whole entry, looked up): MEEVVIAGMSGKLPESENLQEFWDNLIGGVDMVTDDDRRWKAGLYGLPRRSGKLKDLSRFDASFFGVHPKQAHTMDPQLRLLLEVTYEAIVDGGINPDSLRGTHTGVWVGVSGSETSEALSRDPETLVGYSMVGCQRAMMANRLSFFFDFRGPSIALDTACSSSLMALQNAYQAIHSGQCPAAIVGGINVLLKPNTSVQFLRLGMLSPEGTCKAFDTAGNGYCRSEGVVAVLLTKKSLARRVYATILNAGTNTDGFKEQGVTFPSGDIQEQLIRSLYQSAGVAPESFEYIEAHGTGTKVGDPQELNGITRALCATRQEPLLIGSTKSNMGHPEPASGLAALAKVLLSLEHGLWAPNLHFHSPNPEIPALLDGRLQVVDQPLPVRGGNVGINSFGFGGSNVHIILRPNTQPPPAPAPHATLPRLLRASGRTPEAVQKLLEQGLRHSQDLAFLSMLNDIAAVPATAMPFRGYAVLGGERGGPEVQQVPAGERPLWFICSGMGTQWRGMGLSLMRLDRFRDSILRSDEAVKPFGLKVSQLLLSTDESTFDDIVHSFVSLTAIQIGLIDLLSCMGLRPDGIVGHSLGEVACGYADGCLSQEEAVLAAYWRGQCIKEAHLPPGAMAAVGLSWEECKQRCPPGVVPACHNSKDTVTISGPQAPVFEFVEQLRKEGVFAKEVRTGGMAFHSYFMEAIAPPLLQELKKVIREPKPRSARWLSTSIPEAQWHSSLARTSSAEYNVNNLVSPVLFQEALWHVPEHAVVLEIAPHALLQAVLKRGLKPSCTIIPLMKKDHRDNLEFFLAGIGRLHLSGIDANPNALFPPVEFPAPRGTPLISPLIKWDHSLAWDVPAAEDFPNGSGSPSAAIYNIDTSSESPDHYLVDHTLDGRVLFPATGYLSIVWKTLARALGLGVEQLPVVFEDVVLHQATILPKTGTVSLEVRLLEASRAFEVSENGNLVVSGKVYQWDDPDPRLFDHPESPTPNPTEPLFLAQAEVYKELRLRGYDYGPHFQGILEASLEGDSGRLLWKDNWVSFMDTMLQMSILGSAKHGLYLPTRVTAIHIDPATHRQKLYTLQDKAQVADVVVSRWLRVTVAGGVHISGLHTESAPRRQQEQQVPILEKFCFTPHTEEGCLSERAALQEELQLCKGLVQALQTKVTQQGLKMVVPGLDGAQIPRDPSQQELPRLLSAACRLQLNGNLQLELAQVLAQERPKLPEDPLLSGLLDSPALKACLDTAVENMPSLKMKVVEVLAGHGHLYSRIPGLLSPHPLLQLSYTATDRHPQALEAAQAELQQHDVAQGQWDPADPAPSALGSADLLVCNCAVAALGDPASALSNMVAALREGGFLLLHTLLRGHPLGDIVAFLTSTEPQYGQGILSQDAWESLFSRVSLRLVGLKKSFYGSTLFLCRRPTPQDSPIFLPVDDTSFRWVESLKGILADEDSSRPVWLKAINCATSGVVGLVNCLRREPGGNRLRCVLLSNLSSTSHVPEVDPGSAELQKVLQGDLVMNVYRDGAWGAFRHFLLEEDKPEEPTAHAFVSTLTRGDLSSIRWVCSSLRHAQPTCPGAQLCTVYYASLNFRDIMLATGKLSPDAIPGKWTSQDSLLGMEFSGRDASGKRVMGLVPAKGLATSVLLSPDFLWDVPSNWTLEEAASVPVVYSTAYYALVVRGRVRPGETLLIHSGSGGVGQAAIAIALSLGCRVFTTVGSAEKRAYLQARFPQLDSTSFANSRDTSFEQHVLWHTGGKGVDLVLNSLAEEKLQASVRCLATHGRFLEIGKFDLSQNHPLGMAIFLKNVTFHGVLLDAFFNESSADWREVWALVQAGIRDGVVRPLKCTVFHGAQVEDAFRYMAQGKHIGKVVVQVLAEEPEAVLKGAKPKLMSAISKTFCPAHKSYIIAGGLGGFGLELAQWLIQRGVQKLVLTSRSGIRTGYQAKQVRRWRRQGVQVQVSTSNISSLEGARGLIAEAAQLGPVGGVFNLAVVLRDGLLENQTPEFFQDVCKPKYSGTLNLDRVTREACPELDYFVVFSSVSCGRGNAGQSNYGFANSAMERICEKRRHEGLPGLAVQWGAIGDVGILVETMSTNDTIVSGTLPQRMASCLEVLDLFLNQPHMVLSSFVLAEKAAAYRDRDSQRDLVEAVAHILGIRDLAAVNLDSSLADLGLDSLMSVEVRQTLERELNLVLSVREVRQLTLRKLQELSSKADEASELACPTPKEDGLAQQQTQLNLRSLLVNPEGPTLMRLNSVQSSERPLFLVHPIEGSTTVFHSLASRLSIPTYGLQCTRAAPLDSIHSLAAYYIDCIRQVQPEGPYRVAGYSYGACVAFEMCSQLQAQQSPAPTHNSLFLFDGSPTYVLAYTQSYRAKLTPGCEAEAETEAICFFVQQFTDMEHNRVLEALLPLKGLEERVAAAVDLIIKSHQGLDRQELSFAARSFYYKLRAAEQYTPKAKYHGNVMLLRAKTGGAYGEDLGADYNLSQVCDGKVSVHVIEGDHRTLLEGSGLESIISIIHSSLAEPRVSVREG

Structure (SMILES): CC1=C(C(=O)Nc2ccccc2)SCCO1
- outcome [1]: inactive
- outcome [2]: inactive
- outcome [3]: inactive
- outcome [4]: inactive
- outcome [5]: inactive
- AC50 [6]: 21.2 µM (active)
- outcome [7]: inactive
- outcome [8]: inactive
- outcome [9]: inactive
- AC50 [10]: 30.8 µM (active)

Structure (SMILES): CC(C)(C)c1ccc(CSc2cnn(C(C)(C)C)c(=O)c2Cl)cc1
- AC50 [9]: 1.9 µM (active)
- AC50 [10]: 24 µM (active)

Structure (SMILES): COC(=O)C=C(C)OP(=O)(OC)OC
- outcome [9]: inactive
- outcome [10]: inactive

Structure (SMILES): CNC(=O)ON=CC(C)(C)SC
- outcome [9]: inactive
- outcome [10]: inactive

Structure (SMILES): CCCCOC(=O)c1ccccc1C(=O)OCCCC
- outcome [9]: inactive
- outcome [10]: inactive

Structure (SMILES): COC(=O)c1ccccc1C(=O)OC
- outcome [9]: inactive
- outcome [10]: inactive

Structure (SMILES): Cc1ccc(-c2c(Cl)nc(C#N)n2S(=O)(=O)N(C)C)cc1
- outcome [9]: inactive
- AC50 [10]: 9 µM (active)

Structure (SMILES): CCCCC(CC)COC(=O)c1ccccc1C(=O)OCC(CC)CCCC (configuration not stated)
- outcome [9]: inactive
- outcome [10]: inactive

Structure (SMILES): COc1cnc(OC)n2nc(NS(=O)(=O)c3c(OCC(F)F)cccc3C(F)(F)F)nc12
- outcome [9]: inactive
- outcome [10]: inactive

Structure (SMILES): COC(=O)C(C)Oc1ccc(Oc2ccc(Cl)cc2Cl)cc1 (configuration not stated)
- outcome [9]: inactive
- outcome [10]: inactive

Structure (SMILES): CCCCNC(=O)OCC#CI
- AC50 [9]: 0.00316 µM (active)
- outcome [10]: inactive

Structure (SMILES): O=C(O)c1nc(Cl)ccc1Cl
- outcome [9]: inactive
- outcome [10]: inactive

Structure (SMILES): C#CCOS(=O)OC1CCCCC1Oc1ccc(C(C)(C)C)cc1 (configuration not stated)
- AC50 [9]: 44.8 µM (active)
- AC50 [10]: 27.5 µM (active)

Structure (SMILES): CCCN(CCC)c1c([N+](=O)[O-])cc(S(N)(=O)=O)cc1[N+](=O)[O-]
- AC50 [10]: 94.6 µM (active) and 74.2 µM (active)
- outcome [10]: inactive

Structure (SMILES): COc1ccc(C(c2ccc(OC)cc2)C(Cl)(Cl)Cl)cc1
- outcome [9]: inactive
- AC50 [10]: 80.5 µM (active)

Structure (SMILES): CC(Oc1ccc(Cl)cc1Cl)C(=O)O (configuration not stated)
- outcome [9]: inactive
- outcome [10]: inactive

Structure (SMILES): CO/C=C(/C(=O)OC)c1ccccc1Oc1cc(Oc2ccccc2C#N)ncn1
- AC50 [9]: 78.4 µM (active) and 82.9 µM (active) and 81.6 µM (active)
- AC50 [10]: 90.5 µM (active) and 91.3 µM (active) and 91 µM (active)

Structure (SMILES): N#Cc1nn(-c2c(Cl)cc(C(F)(F)F)cc2Cl)c(N)c1S(=O)C(F)(F)F (configuration not stated)
- AC50 [9]: 61.2 µM (active)
- AC50 [10]: 58.1 µM (active)

Structure (SMILES): C=CCC1=C(C)[C@@H](OC(=O)[C@@H]2[C@@H](C=C(C)C)C2(C)C)CC1=O
- outcome [9]: inactive
- outcome [10]: inactive

Structure (SMILES): OC(c1ccc(Cl)cc1)(c1cncnc1)c1ccccc1Cl (configuration not stated)
- AC50 [9]: 81 µM (active)
- AC50 [10]: 87.3 µM (active)

Structure (SMILES): COC(=O)N(OC)c1ccccc1COc1ccn(-c2ccc(Cl)cc2)n1
- AC50 [9]: 78.3 µM (active)
- outcome [10]: inactive

Structure (SMILES): CCc1nn(C)c(C(=O)NCc2ccc(C(C)(C)C)cc2)c1Cl
- outcome [9]: inactive
- AC50 [10]: 42.5 µM (active)

Structure (SMILES): N#Cc1cc(Br)c(O)c(Br)c1
- outcome [9]: inactive
- AC50 [10]: 8.13 µM (active)

Structure (SMILES): Fc1ccc(Oc2ccnc3cc(Cl)cc(Cl)c23)cc1
- outcome [9]: inactive
- outcome [10]: inactive

Structure (SMILES): CS/C(C)=N/OC(=O)N(C)SN(C)C(=O)O/N=C(\C)SC
- outcome [9]: inactive
- outcome [10]: inactive

Structure (SMILES): O=C(Nc1ccccc1)Nc1ccnc(Cl)c1
- outcome [9]: inactive
- outcome [10]: inactive

Structure (SMILES): CC(C)C1(C)N=C(c2nc3ccccc3cc2C(=O)O)NC1=O (configuration not stated)
- outcome [9]: inactive
- outcome [10]: inactive
